PubChem BioAssay AID651599 (National Center for Advancing Translational Sciences (NCATS), 2012)
Records with an inconclusive call do not appear. Calls follow the shape of the dose curve; as a rule, active = well fitted inhibition curve with a large enough effect; inconclusive = small, poorly fitted or top-dose-only effect; inactive = no such curve, though single readings can be large or run the other way.

target: Tumor susceptibility gene 101 protein (Homo sapiens) (UniProt Q99816); test: qHTS Assay for Iinhibitors of HIV-1 Budding by Blocking the Interaction of PTAP/TSG101: Hit Validation in TR assay; conditions: Tsg101 binding domain + Texas Red-labeled PTAP peptide, fluorescence polarization, 20 min; series mostly up to 57.5 µM; activity change, negative = inhibition: at the top concentration
Sequence (Q99816 whole entry, looked up, the tested form may be a part): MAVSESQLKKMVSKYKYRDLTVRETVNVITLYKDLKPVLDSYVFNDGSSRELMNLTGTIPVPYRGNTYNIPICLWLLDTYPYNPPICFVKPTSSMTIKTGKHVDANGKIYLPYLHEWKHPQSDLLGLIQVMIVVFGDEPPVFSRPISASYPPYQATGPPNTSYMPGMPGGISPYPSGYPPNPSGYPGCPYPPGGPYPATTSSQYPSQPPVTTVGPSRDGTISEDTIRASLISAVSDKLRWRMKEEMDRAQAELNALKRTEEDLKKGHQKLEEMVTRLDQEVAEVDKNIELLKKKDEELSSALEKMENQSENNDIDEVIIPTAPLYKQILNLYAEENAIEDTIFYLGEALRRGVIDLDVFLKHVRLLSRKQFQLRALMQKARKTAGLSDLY
How it was run: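 Texas Red-PTAP peptide (50 nM) binding to Tsg101 binding domain (10 uM), both final, in pH 7.5 HEPES buffer, read as polarization after 20 min at room temperature; compounds pinned before peptide addition.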
% is scaled to controls: 0 for no effect and ±100 for the full control effect.

Activity change, negative = inhibition, inactive:
CN1CCC2(CC1)C1CN(C)CC=C1C(C#N)=C(N)C2(C#N)C#N (stereo not drawn) 420%
COC(=O)c1cc(N2CCN(C)CC2)nc2ccccc12 -2.81%
O=C(NCc1cc(C(F)(F)F)ccc1Cl)c1cccc2c1C(=O)c1ccc(N3CCC(Cc4ccccc4)CC3)cc1S2(=O)=O 7.52%
C/C(=N\NC(=O)CC#N)c1cc2ccc(O)cc2oc1=O -3.9%
CCOc1cc(/C=C(\C#N)c2nc(-c3cccs3)c(NC(C)=O)s2)ccc1O -11.2%
Nc1ccc2nc3c(=O)[nH]c(=S)[nH]c3nc2c1 -13%
COC(=O)CN1C(=S)N(c2ccc(OC)cc2)C(=O)/C1=C/c1ccc(N2CCOCC2)cc1 23.4%
COc1ccc(/C=C2/N=C(c3cccs3)OC2=O)cc1OC(C)C 9.72%
CCc1cccc(CC)c1NC(=O)CSc1nnc(C2CC2)n1C 11.1%
CC(C)CSC1=NSC2=NC(=O)/C(=C\c3coc4ccccc4c3=O)C(=N)N12 34.4%
Nc1c(C(=O)C2CC2)sc2nc(-c3ccccc3)cc(C(F)(F)F)c12 19.3%
COc1ccc(OC)c(/C=C(\C#N)c2nc3ccccc3c(=O)[nH]2)c1 27.1%
O=C(c1ccccc1)[C@@H]1[C@@H]2C(=O)N(c3ccc(F)cc3)C(=O)[C@@H]2C2CCCN21 (stereo partly drawn) 54.6%
Cc1cccc(NC(=S)NCCC(c2ccccc2)c2ccccc2)c1 -2.24%
N#CC(C(=O)OC1CCCCC1)c1nc2ccccc2nc1N1CCOCC1 (stereo not drawn) 2.32%
COc1ccc(C2=CC(c3ccco3)n3ncnc3N2)cc1 (stereo not drawn) -21.5%
CCCCCCCCOc1ccc(C2OC34CCCCC3C(C#N)(C#N)C2(C#N)C(=N)O4)cc1 (stereo not drawn) -17.2%
COc1ccc(-n2nc(C(=O)Nc3ccc(OC)c(OC)c3)c3c4ccccc4n(C)c3c2=O)cc1 -9.28%
COc1ccc(OC)c2cc3ccccc3cc12 -3.96%
CCCN1CCCc2cc(CN)ccc21 -2.1%
CC(=O)n1c(C=Nc2ccc(Cl)cc2)c(O)c2ccccc21 -21.5%
O=c1oc2ccccc2cc1-c1nc(-c2cccs2)cs1 -12.5%
CN1C(=O)NC(c2ccccc2[N+](=O)[O-])C2=C1CCCC2=O (stereo not drawn) 3.67%
